Of roughly 7,900 targets only a part is listed; those with a hit were picked by preference. About 0.6% of all pairs of compound and target were hits. Values without a mark were called inactive.
Columns and labels:
Test in all cases: log2 fold change, soluble protein after heating vs DMSO (PISA); higher = thermal stabilisation; K562 cells, 10 uM, 30 min; active = over 0.2 and 3.5 SD of the protein, either way, in both replicates (recomputed)
saracatinib = compound: CN1CCN(CCOc2cc(OC3CCOCC3)c3c(Nc4c(Cl)ccc5c4OCO5)ncnc3c2)CC1 [saracatinib]
Outline: (§1)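 For each measurement, 10 μM compound was applied for 30 min to K562 cells at 2×10^6 cells/mL. Aliquots were heated for 3 min across 48°C-58°C, pooled, and extracted in PBS with 0.5% NP-40 at 4°C; the supernatant after 21,000xg for 90 min was soluble protein. This was quantified by TMTpro 16plex LC-MS/MS with channel sums equalised, and thermal stability was reported relative to control samples from duplicates, on a log2 fold-change scale.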

sotrastaurin = compound: CN1CCN(c2nc(C3=C(c4c[nH]c5ccccc45)C(=O)NC3=O)c3ccccc3n2)CC1 [sotrastaurin]
Outline: as §1

alvocidib = compound: CN1CC[C@H](c2c(O)cc(O)c3c(=O)cc(-c4ccccc4Cl)oc23)[C@H](O)C1 [alvocidib]
Outline: as §1

Tubastatin A = compound: CN1CCc2c(c3ccccc3n2Cc2ccc(C(=O)NO)cc2)C1 [Tubastatin A]
Outline: as §1

[1] = compound: CNC(=O)C1=CC=CC=C1NC2=NC(=NC=C2Cl)NC3=C(C=C(C=C3)N4CCOCC4)OC
Outline: as §1

defactinib = compound: CNC(=O)c1ccc(Nc2ncc(C(F)(F)F)c(NCc3nccnc3N(C)S(C)(=O)=O)n2)cc1 [defactinib]
Outline: as §1

rucaparib = compound: CNCc1ccc(-c2[nH]c3cc(F)cc4c3c2CCNC4=O)cc1 [rucaparib]
Outline: as §1

[2] = compound: CNc1nc(-c2ccc3c(N)n[nH]c3c2)cc(N2C[C@@H](C(=O)NC3CCCCC3)CC[C@H]2C)n1
Outline: as §1

encorafenib = compound: COC(=O)N[C@@H](C)CNc1nccc(-c2cn(C(C)C)nc2-c2cc(Cl)cc(NS(C)(=O)=O)c2F)n1 [encorafenib]
Outline: as §1

[3] = compound: COC(=O)[C@H](CCSC)NC(=O)C1=C(C=C(C=C1)NC[C@H](CS)N)C2=CC=CC=C2
Outline: as §1

[4] = compound: COC1=CC=C(C=C1)CN2C=CC3=C2C=C(C=C3)C(=O)NO
Outline: as §1

filanesib = compound: CON(C)C(=O)N1N=C(c2cc(F)ccc2F)S[C@@]1(CCCN)c1ccccc1 [filanesib]
Outline: as §1

zotarolimus = compound: CO[C@H]1C[C@@H]2CC[C@@H](C)[C@@](O)(O2)C(=O)C(=O)N2CCCC[C@H]2C(=O)O[C@H]([C@H](C)C[C@@H]2CC[C@H](n3cnnn3)[C@H](OC)C2)CC(=O)[C@H](C)/C=C(\C)[C@@H](O)[C@@H](OC)C(=O)[C@H](C)C[C@H](C)/C=C/C=C/C=C/1C [zotarolimus]
Outline: as §1

idasanutlin = compound: COc1cc(C(=O)O)ccc1NC(=O)[C@@H]1N[C@@H](CC(C)(C)C)[C@](C#N)(c2ccc(Cl)cc2F)[C@H]1c1cccc(Cl)c1F [idasanutlin]
Outline: as §1

alisertib = compound: COc1cc(Nc2ncc3c(n2)-c2ccc(Cl)cc2C(c2c(F)cccc2OC)=NC3)ccc1C(=O)O [alisertib]
Outline: as §1

[5] = compound: COc1cc2nc(-c3cc(F)ccc3O)nc(N[C@@H]3CNC[C@H]3C(C)(C)O)c2cc1OC
Outline: as §1

gefitinib = compound: COc1cc2ncnc(Nc3ccc(F)c(Cl)c3)c2cc1OCCCN1CCOCC1 [gefitinib]
Outline: as §1

[6] = compound: COc1cccc2cc(-c3nc([C@H]4CC[C@H](C(=O)O)CC4)n4ncnc(N)c34)[nH]c12
Outline: as §1

lapatinib = compound: CS(=O)(=O)CCNCc1ccc(-c2ccc3ncnc(Nc4ccc(OCc5cccc(F)c5)c(Cl)c4)c3c2)o1 [lapatinib]
Outline: as §1

pictilisib = compound: CS(=O)(=O)N1CCN(Cc2cc3nc(-c4cccc5[nH]ncc45)nc(N4CCOCC4)c3s2)CC1 [pictilisib]
Outline: as §1

Sequence of UniProt Q6UB28 (Q6UB28 whole entry, looked up): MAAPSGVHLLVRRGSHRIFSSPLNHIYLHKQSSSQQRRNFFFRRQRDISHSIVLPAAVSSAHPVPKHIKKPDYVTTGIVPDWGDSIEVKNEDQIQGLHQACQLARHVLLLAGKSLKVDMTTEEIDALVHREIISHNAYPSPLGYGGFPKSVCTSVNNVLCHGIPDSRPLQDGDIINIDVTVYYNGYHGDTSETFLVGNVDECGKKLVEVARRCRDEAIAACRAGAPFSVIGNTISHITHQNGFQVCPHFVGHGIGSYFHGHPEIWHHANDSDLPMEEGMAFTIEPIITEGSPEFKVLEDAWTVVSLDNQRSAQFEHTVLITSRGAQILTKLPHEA
Sequence of UniProt Q68DH5 (Q68DH5 whole entry, looked up): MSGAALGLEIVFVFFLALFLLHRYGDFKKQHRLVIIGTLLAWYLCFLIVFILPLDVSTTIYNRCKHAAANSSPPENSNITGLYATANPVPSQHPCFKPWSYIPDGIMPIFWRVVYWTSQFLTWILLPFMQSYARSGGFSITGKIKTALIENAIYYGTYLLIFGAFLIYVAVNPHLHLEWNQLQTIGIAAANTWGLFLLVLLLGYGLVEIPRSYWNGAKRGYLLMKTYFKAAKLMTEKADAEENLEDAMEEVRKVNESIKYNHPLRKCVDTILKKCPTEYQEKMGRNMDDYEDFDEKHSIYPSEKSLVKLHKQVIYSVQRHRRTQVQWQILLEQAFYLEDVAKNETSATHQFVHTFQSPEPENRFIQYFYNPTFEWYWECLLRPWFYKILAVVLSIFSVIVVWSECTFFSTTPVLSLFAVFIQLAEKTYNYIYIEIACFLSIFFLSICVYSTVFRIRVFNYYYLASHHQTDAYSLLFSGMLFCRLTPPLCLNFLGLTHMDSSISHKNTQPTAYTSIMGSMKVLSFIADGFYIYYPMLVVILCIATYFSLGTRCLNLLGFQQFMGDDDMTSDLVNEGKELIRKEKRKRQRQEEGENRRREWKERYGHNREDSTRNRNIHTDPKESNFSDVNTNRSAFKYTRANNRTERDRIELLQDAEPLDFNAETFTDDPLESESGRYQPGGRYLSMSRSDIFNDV
Sequence of UniProt Q8NC54 (Q8NC54 whole entry, looked up): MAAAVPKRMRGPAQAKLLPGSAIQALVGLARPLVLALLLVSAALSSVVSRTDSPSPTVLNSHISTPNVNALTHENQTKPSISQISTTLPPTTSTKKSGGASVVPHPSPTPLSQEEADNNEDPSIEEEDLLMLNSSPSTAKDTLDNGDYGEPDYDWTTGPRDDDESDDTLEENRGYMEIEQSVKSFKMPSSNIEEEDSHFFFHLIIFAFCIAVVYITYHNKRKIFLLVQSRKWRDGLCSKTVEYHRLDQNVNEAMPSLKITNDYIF
Sequence of UniProt P50851 (P50851 whole entry, looked up): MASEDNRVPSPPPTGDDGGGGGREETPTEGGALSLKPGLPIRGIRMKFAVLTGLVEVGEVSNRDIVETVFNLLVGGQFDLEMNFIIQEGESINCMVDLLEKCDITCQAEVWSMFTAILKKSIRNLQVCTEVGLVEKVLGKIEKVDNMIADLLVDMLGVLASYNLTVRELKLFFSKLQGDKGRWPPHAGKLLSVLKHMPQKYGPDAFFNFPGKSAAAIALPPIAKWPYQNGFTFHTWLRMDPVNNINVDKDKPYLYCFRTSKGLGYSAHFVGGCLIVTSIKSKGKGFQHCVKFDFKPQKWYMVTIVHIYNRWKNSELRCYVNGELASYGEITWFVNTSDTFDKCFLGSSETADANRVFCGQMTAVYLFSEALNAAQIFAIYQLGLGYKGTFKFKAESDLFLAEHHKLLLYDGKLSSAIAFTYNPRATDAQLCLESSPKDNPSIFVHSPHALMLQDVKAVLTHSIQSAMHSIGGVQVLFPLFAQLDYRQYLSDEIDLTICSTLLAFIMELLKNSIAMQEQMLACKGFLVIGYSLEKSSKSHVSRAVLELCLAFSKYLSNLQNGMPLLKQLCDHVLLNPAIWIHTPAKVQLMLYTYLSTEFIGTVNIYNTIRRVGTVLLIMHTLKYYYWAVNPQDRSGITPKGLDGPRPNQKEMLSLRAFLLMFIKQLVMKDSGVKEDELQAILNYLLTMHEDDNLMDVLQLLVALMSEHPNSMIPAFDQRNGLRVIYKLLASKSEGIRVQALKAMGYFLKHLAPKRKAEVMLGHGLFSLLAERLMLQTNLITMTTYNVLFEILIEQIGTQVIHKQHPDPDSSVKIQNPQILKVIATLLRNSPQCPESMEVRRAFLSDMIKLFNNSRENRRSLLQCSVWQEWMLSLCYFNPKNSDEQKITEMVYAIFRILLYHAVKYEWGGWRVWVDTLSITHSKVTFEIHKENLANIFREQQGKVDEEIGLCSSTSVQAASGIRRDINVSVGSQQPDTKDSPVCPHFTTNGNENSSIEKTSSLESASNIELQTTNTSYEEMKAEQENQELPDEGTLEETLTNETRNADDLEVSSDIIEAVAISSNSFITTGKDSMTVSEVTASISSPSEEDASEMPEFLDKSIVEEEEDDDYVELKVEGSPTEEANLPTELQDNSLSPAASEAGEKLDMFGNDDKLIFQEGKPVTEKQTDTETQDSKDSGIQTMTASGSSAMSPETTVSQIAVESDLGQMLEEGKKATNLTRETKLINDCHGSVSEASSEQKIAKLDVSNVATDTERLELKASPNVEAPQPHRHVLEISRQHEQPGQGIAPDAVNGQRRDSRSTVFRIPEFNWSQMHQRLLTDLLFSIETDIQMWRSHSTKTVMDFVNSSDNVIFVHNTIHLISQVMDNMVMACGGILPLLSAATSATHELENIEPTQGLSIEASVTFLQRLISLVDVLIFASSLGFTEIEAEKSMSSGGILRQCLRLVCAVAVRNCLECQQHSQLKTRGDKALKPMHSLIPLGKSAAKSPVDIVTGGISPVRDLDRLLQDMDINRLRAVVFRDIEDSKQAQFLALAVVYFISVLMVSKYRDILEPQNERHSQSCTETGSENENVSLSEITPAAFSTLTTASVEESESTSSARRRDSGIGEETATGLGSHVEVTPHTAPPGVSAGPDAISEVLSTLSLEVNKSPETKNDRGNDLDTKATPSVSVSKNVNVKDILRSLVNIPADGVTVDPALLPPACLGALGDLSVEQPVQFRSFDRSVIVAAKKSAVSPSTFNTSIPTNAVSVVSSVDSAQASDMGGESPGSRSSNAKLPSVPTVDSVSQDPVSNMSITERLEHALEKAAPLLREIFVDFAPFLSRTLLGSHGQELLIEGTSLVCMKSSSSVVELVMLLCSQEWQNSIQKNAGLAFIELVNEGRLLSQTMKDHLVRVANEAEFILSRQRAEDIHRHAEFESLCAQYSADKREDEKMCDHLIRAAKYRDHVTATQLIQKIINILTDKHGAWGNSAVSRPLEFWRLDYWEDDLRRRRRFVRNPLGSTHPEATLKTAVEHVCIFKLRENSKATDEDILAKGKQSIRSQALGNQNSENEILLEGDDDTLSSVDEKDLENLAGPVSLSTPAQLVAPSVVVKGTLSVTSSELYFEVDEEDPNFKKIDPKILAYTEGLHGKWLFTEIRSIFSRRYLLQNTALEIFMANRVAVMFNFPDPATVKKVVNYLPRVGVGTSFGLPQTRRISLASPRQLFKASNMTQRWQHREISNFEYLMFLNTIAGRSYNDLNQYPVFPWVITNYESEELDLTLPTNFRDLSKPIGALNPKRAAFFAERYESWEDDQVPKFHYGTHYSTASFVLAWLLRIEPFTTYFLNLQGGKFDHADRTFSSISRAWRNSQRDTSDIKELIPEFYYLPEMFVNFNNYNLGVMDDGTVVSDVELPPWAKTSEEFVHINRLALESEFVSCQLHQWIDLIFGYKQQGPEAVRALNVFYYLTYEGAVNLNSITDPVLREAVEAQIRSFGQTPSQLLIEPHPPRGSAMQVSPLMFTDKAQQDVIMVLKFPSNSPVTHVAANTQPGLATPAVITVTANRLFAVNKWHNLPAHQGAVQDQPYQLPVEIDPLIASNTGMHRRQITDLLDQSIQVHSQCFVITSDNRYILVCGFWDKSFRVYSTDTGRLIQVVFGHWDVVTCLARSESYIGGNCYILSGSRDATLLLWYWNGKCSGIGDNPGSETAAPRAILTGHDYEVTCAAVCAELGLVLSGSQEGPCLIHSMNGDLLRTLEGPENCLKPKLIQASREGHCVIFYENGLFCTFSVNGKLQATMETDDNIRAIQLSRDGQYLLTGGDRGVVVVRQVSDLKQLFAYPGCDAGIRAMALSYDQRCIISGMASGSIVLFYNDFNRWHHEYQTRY
Sequence of UniProt Q12906 (Q12906 whole entry, looked up): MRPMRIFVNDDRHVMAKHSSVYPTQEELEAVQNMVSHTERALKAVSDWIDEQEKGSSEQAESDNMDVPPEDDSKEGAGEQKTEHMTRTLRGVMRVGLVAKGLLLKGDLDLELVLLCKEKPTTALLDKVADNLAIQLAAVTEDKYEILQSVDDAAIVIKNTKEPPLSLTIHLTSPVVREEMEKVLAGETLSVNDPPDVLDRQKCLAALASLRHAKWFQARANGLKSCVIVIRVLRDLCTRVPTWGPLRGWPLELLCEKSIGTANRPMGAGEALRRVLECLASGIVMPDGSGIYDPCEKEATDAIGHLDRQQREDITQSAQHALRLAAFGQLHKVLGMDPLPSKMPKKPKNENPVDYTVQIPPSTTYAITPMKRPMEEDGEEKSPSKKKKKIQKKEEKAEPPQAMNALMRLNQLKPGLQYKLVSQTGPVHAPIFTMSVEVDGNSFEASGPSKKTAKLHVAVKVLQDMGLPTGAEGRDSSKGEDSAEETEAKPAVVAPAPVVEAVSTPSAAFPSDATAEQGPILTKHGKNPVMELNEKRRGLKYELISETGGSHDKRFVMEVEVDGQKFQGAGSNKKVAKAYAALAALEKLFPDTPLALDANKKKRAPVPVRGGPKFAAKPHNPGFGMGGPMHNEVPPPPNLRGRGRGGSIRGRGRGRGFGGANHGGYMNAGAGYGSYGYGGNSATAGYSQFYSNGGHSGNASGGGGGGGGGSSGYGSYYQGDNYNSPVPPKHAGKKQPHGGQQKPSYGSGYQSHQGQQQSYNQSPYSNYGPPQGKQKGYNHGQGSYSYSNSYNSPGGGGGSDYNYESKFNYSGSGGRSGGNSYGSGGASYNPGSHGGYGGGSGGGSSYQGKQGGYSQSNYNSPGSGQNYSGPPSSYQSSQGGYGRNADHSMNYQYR

Target	log2 fold change (saracatinib)	log2 fold change (sotrastaurin)	log2 fold change (alvocidib)	log2 fold change (Tubastatin A)	log2 fold change [1]	log2 fold change (defactinib)	log2 fold change (rucaparib)	log2 fold change [2]	log2 fold change (encorafenib)	log2 fold change [3]	log2 fold change [4]	log2 fold change (filanesib)	log2 fold change (zotarolimus)	log2 fold change (idasanutlin)	log2 fold change (alisertib)	log2 fold change [5]	log2 fold change (gefitinib)	log2 fold change [6]	log2 fold change (lapatinib)	log2 fold change (pictilisib)
LRBA (UniProt P50851)	0.039	-0.031	-0.054	0.014	-0.012	-0.015	-0.01	-0.023	0.018	-0.002	-0.004	-0.06	0.002	-0.113	-0.017	0.029	-0.008	0.031	0.009	-0.015
ITM2B (UniProt Q9Y287)	-0.181	0.123	-0.053	0.143	0.06	-0.007	0.007	0.091	0.098	-0.096	-0.109	0.092	-0.042	-0.03	0.083	-0.037	-0.047	0.138	-0.116	–
MAD2L1 (UniProt Q13257)	0.037	-0.056	-0.109	0.01	0.05	-0.112	-0.058	-0.046	-0.007	-0.04	-0.024	-0.042	0.034	-0.12	-0.003	0.048	0.008	0.01	-0.064	0.024
MAP3K7 (UniProt O43318)	-0.07	-0.146	-0.072	0.054	0.023	-0.023	0.099	-0.035	0.1	-0.011	0.105	0.026	-0.074	-0.03	0.084	0.065	0.016	-0.054	-0.058	0.088
LBR (UniProt Q14739)	0.008	0.036	-0.032	-0.008	-0.02	-0.022	0.164	0.116	0.058	-0.089	-0.075	-0.065	-0.008	-0.196	-0.019	0.079	0.034	0	-0.081	-0.191
LPGAT1 (UniProt Q92604)	0.111	-0.001	-0.011	0.019	0.073	-0.184	0.036	-0.187	0.026	0.015	0.124	-0.021	0.001	-0.098	0.032	-0.082	-0.059	0.12	0.15	–
IL27RA (UniProt Q6UWB1)	0.062	0.014	-0.025	0.063	0.056	-0.097	-0.03	0.065	-0.023	0	-0.02	0.065	-0.11	0.113	-0.29	0.047	-0.169	0.207	0.043	–
MIEN1 (UniProt Q9BRT3)	0.049	-0.067	-0.141	0.069	-0.002	-0.067	-0.032	-0.019	-0.051	0.129	-0.084	0.085	0.015	-0.009	0.034	0.061	0.027	0.001	-0.016	0.001
KHDC4 (UniProt Q7Z7F0)	-0.139	0.027	-0.15	0.052	0.019	-0.058	-0.058	0.023	0.008	-0.023	0.14	-0.025	0.035	-0.043	-0.003	0.025	0.015	-0.026	-0.025	-0.028
ILF3 isoform 7 (UniProt Q12906)	0.001	0.087	0.362	-0.044	0.03	0.554 (active)	0.202	-0.003	0.032	0	0.022	0.213	-0.047	0.095	-0.061	0.174	-0.022	-0.06	0	0.018
LMBRD2 (UniProt Q68DH5)	0.04	0.02	-0.041	-0.032	-0.014	-0.01	0.003	-0.037	0.021	-0.021	-0.031	-0.095	0.108	-0.012	-0.035	0.025	0.082	-0.021	0.026	0.057
IPO7 (UniProt O95373)	-0.004	-0.089	-0.146	0.023	0.01	-0.163	-0.083	-0.012	0.052	-0.015	0.053	-0.094	0.014	-0.103	-0.087	-0.111	0	-0.014	-0.008	-0.006
METAP1D (UniProt Q6UB28)	0.088	-0.042	-0.086	-0.181	0.036	0.013	-0.074	0.04	0.006	0.006	0.342 (active)	-0.097	0.054	0.079	-0.085	0.021	-0.029	-0.035	-0.062	–
MFN2 (UniProt O95140)	-0.005	0.045	-0.012	0.02	-0.024	-0.066	0.041	0.058	-0.006	-0.026	0.04	-0.112	0.016	0	-0.043	-0.438 (active)	0.01	-0.006	0.027	-0.058
KCT2 (UniProt Q8NC54)	0.027	0.042	-0.095	-0.003	0.096	-0.088	-0.008	0.031	0.063	-0.036	-0.015	-0.036	-0.044	-0.029	-0.074	0.021	0.032	0.039	-0.002	0.023
LNPEP (UniProt Q9UIQ6)	0.048	0.037	0.01	-0.001	-0.01	-0.054	-0.014	-0.02	-0.008	0.012	0.001	-0.014	-0.03	-0.014	-0.01	0.016	0.01	0.058	0.003	0.04
